Here are results for 7 compounds from PubChem BioAssay (NCI).

What all share (experiment): NCI-60 one-dose screen, 48 h (100 = growth as untreated, 0 = no growth, -100 = all killed)
Test [1] concerns SK-MEL-2 melanoma. The following applies: 10 µM unless noted.
Test [2] relates to SN12C renal. The following applies: 10 µM unless noted.
In test [3] the test system is UO-31 renal. Conditions: 10 µM unless noted.
The subject of test [4] is TK-10 renal. Conditions: 10 µM unless noted.
Test [5] concerns ACHN renal. Conditions: 10 µM unless noted.
The test system of test [6] is CAKI-1 renal. The following applies: 10 µM.
Test [7] deals with A498 renal. The following applies: 10 µM unless noted.
The test system of test [8] is CCRF-CEM leukemia. The following applies: 10 µM unless noted.
The subject of test [9] is MOLT-4 leukemia. The following applies: 10 µM unless noted.
Test [10] has as its system SR leukemia. Conditions: 10 µM unless noted.
Test [11] has as its system RPMI-8226 leukemia. The following applies: 10 µM unless noted.
For test [12], the system named is OVCAR-8 ovarian. Conditions: 10 µM unless noted.
For test [13], the system named is OVCAR-5 ovarian. Conditions: 10 µM unless noted.
Test [14] concerns OVCAR-4 ovarian. The following applies: 10 µM unless noted.
The subject of test [15] is SK-OV-3 ovarian. Conditions: 10 µM unless noted.
Test [16] has as its system IGROV1 ovarian. Conditions: 10 µM unless noted.
The subject of test [17] is HS 578T breast. The following applies: 10 µM unless noted.
Test [18] concerns NCI/ADR-RES ovarian. Conditions: 10 µM unless noted.
Test [19] concerns EKVX NSCLC. The following applies: 10 µM unless noted.
Test [20] deals with OVCAR-3 ovarian. Conditions: 10 µM unless noted.

Compounds without any hit were thinned out: in the full panel of roughly 83,000, 20% have a hit.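 Compound tested at a single concentration for 48 hours in 96-well plates; a percent growth value below 10 was scored as active.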 Values without a mark were called inactive. Active and inactive are the calls of the source.

As to `CCN1C(=O)N(CC)C2SC(N/N=C/c3cccs3)=NC21` (stereo unspecified), the growth was 13.5% in test [1]; 29.9% in test [2]; 53.4% in test [3]; 84.5% in test [4]; 32.9% in [5]; 27.1% in test [6]. Besides, the growth in test [7] was -23% (active); in [8], 17.8%; in test [9], 13.3%; in test [10] it was 15.1%; in test [11], 23.3%; in [12], -4.75% (active). The growth in test [13] is 43.6%; in test [14], 62.5%; in test [15] it was 31.9%; in [16] it was 23.7%; in test [17] it was 15.4%; in [18], -0.335% (active).

`NC(N)=NS(=O)(=O)c1ccc(N=NC2C(=O)NN(c3ccccc3)C2=O)cc1` (stereo unspecified): the growth in test [19] is 110%; in test [2], 101%; in test [3], 82.9%; in [4] it was 106%; in test [5] it was 95.9%; in test [6], 87.7%. Moreover, the growth in test [7] was 98.2%; in [8], 116%; in test [9], 106%; in test [10], 109%; in test [11], 98.8%; in test [12] it was 104%. Besides, the growth in [13] was 101%; in [14], 104%; in test [15] it was 112%; in [16], 103%; in test [17] it was 89%; in test [18], 99.9%.

Regarding `CCCCCCNC(=O)Oc1ccc(/C(=C(/C)c2ccccc2)c2ccc(OCCN(C)C)cc2)cc1`, the growth in [19] was 72.2%; in test [2] it was 63.6%; in test [3] it was 53.9%; in test [4] it was 83%; in test [5], 71.3%; in test [6], 50.9%. In addition, the growth is 76.5% in test [7]; 67.9% in test [8]; 34.7% in test [9]; -27.8% (active) in [10]; 50.5% in [11]; 73.6% in [12]. Further, the growth was 73% in test [13]; 73.6% in test [14]; 93.2% in [15]; 66.3% in [16]; 64.5% in test [17]; 71.2% in [18].

Turning to `C=C1C(=O)O[C@@H]2/C=C(/C)C3=CC(=O)[C@@](C)(C[C@H](OC(=O)/C(C)=C\C)[C@@H]12)O3`, the growth in test [1] was -28.5% (active); in [19], 21.6%; in test [3] it was -85.4% (active); in [4], -18% (active); in [5], -39.1% (active); in test [6], 6.13% (active). Besides, the growth in test [7] was 59.5%; in test [8], -14.9% (active); in test [9] it was 0.44% (active); in test [10], 2.49% (active); in test [12], 8.15% (active); in [13], 4.42% (active). Also, the growth in test [14] is 21%; in test [15] it was 92.6%; in [16] it was 19%; in test [20] it was 2.79% (active); in [17] it was 46.5%; in test [18], 17.4%.

As for `C=C1C(=O)O[C@@H]2C[C@@H](C)/C=C\C(=O)[C@](C)(OC(C)=O)C[C@H](OC(=O)/C(C)=C\C)[C@@H]12`, the growth was -15.9% (active) in [1]; 5.52% (active) in [19]; -88.6% (active) in [3]; -61% (active) in [4]; -75.5% (active) in test [5]; -11.1% (active) in test [6]. Further, the growth in [7] is 38.8%; in test [8] it was -17% (active); in test [9] it was 2.13% (active); in test [10], 3.84% (active); in [11], -12.6% (active); in test [12] it was -16.1% (active). Further, the growth is -29.5% (active) in test [13]; 18.2% in test [14]; 80.7% in [15]; -19.7% (active) in test [16]; -23.3% (active) in [20]; 10.5% in test [18].

For the compound `Cn1nc(Nc2ccccc2)c(C(=O)NN)c1N`, the growth in [1] is 103%; in test [2], 97.3%; in test [3], 81.5%; in test [4] it was 118%; in test [5], 97.4%; in test [6] it was 94.1%. The growth in test [7] was 97.2%; in [8] it was 91.1%; in [9], 104%; in [10], 107%; in test [11], 106%; in [12], 97.5%. The growth was 102% in test [13]; 99.9% in [14]; 103% in test [15]; 95.4% in test [16]; 99.7% in test [17]; 93.9% in [18].

With `CC(=O)c1sc(Nc2cccc(Nc3nc(C)c(C)s3)c2)nc1C`, the growth was 68.8% in test [19]; 55% in test [2]; 32.2% in test [3]; 53.6% in [4]; 36.5% in [5]; 28.1% in [6]. In addition, the growth in test [7] was 27.7%; in [8] it was 61.2%; in [9], 38.3%; in [10] it was 38.5%; in test [11], 67.9%; in [12], 43.4%. Also, the growth was 83.5% in test [13]; 51.5% in [14]; 25.8% in test [15]; 26.4% in test [16]; 52.7% in [17]; 55.6% in test [18].
